This is an account of results in PubChem BioAssay (NCATS).

Records with an inconclusive call do not appear. Entries that show only a call come without a potency. Unmarked numbers belong to inactive results. Calls of active or inactive are those of the source. Calls come from the whole dose curve; as a rule, active = well fitted curve in the direction sought with a large enough effect; inconclusive = small, poorly fitted or top-dose-only effect, or another doubt; inactive = no such curve, though single readings can be large; an effect the other way counts as inactive or inconclusive. Bridge positions count the residues as written; N and C are the ends. Square brackets hold non-standard residues; d marks the D form. Side chains are listed from the residue outwards. Peptide text beside a SMILES is read from it. * marks the point of attachment. Phg(4-OMe) = COc1ccc([C@H](N)C(=O)O)cc1; d(aIle) = CC[C@H](C)[C@@H](N)C(=O)O; d(aThr) = C[C@@H](O)[C@@H](N)C(=O)O; NMeF = CN[C@@H](Cc1ccccc1)C(=O)O; Isobutyryl = CC(C)C(=O)*
Potency is the fitted concentration of half-maximal effect.

A short description of one assay: Viability qHTS for inhibitors of the SERCaMP assay screened against the NCATS CANVASS Library (AID 1347400). Note: nearly all actives have a fitted effect of over 70% in size. As to conditions: SH-SY5Y SERCaMP cells viability, CellTiter-Glo, 48 h; series mostly up to 92.2 µM. Put shortly: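 Seed SH-SY5Y-GLuc SERCaMP MJH297 cells at 1000 per well, incubate 4 h, add compounds across an 11-point range, incubate 48 h at 37C, then add CellTiter-Glo and read luminescence.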
In general terms: qHTS replaces the single test concentration by a dilution series.
For the compound `CC(C)=CCC[C@]12c3cc4c(cc3CC[C@@]1(C)[C@H](C)CC[C@@H]2O)[nH]c1ccccc14`, the Potency result was “inactive”.

As to `C/C=C/C1C=CC2CC(C)CC(C)C2C1C(=O)CC(=O)NC(CO)C/C=C/CCCCC` (stereo not given), the Potency entry was “inactive”.

With `C=C1CC[C@@H](Br)C(C)(C)[C@]12CC=C(C)C(=O)C2`, the Potency entry is “inactive”.

In the case of `C=CC(CCCCC)C1C(=O)NC(=O)C1C(=O)C1C(/C=C/C)C=CC2CC(C(=O)O)CC(C)C21` (stereo not given), the Potency result is “inactive”.

`C=C1CC[C@@H](O[C@H]2C[C@@](O)([C@H](C)NC(=O)c3[nH]c(C)c(Cl)c3Cl)[C@H](O)[C@@H](C)O2)[C@@H]2C=C[C@H](C)C(/C(O)=C3/C(=O)[C@H](C(C)C)N([C@@H]4O[C@H](C)[C@H](OC(N)=O)[C@H](OC(C)=O)[C@@H]4OC)C3=O)[C@@H]12` (stereo not given in full): the Potency entry was “inactive”.

As to `CC[C@H](C)[C@H]1NC(=O)[C@@H](NC(=O)C(C)C)[C@@H](C)OC(=O)[C@H](COC(=O)CNC(C)=O)NC(=O)[C@@H]([C@@H](C)O)NC(=O)[C@H](Cc2ccccc2)N(C)C(=O)[C@H](c2ccc(OC)cc2)NC1=O` (Isobutyryl-T[d(aIle)][Phg(4-OMe)][NMeF][d(aThr)]S([Gly-Ac]); ester 1-C), the Potency result was “inactive”.

Take `C=C(C)CC[C@H](Cc1c(O)cc(O)c2c1O[C@H](c1ccc(O)cc1)CC2=O)C(=C)C`: the Potency result is “inactive”.

For the compound `COc1c(O)cc2c(c1O)C(=O)c1c(coc1C)C2=O`, the Potency entry was “inactive”.

In the case of `Cc1occ2c1C(=O)c1c(cc(O)c(O)c1O)C2=O`, the Potency result is “inactive”.

On to `COc1ccc2[nH]c3c(c2c1)CCN1C[C@H]2C[C@@H](OC(=O)c4cc(OC)c(OC)c(OC)c4)[C@H](OC)[C@@H](OC)[C@H]2C[C@H]31`, for which the Potency entry was “inactive”.

Turning to `C=C[C@](Cl)(CBr)CCC=C(C)C`, the Potency entry is “inactive”.

As for `C=CC(CCCCC)C1C(=O)NC(=O)C1C(=O)C1C2C(C)CC(C(=O)O)CC2CC1(O)C(=O)/C=C/C` (stereo not given), the Potency entry is “inactive”.

Consider `O[C@H]1c2ccccc2-c2c3c(cc4c2[C@@H]1NCC4)OCO3`, for which the Potency was 38.1 µM (active).

`C[C@]12CCC[C@](C)(C(=O)O)[C@@H]1CC[C@@]1(C)c3cocc3CC[C@H]21`: the Potency result is “inactive”.

In the case of `COc1cc(C2OCC3C(c4ccc(O)c(OC)c4)OCC23)ccc1O` (stereo not given), the activity change, negative = cytotoxicity is -10.2% [at 18.4 µM].

With `C[n+]1cc2cc(C(N)=O)[nH]c3c(=N)c(Cl)c(N)c1c23`, the Potency is 42.8 µM (active).

In the case of `COc1cc2c(c(O)c1O)C(=O)c1c(coc1C)C2=O`, the Potency is 15.2 µM (active).

On to `CCC(=O)N[C@@H](C[C@H](C)C(Cl)(Cl)Cl)C(=O)N1C(=O)C=C(OC)[C@@H]1CC(C)C`, for which the Potency entry was “inactive”.

With `O=c1cc(-c2ccc(O)c(O)c2)oc2cc(O[C@@H]3O[C@H](CO)[C@@H](O)[C@H](O)[C@H]3O)cc(O)c12`, the Potency result was “inactive”.

As to `C/C1=C/[C@@H](C)[C@H](O)[C@@H](O)/C=C/CC/C=C/C(=O)O[C@@H]1[C@H](C)C(=O)CCCC1CC(=O)NC(=O)C1`, the Potency result was “inactive”.

With `CN1CC[C@]2(c3cccc4c3N[C@H]3N(C)CC[C@@]43[C@]34CCN(C)[C@H]3Nc3ccccc34)c3ccccc3N[C@H]12`, the Potency was 15.2 µM (active).

Turning to `CC(=O)Oc1cc2c(c(OC(C)=O)c1C1CCc3cc(Cl)c(Cl)n31)C(=O)n1c-2cc(Cl)c1Cl` (stereo not given), the Potency is 42.8 µM (active).

As for `COc1cc2c(cc1OC)[C@@H](c1ccc3c(c1)OCO3)C(C)C(C)C2=O` (stereo not given in full), the Potency entry is “inactive”.

Take `C/C=C(/C)c1c(Cl)c(O)c(C)c2c1Oc1c(Cl)c(O)c(Cl)c(C)c1C(=O)O2`: the Potency entry was “inactive”.

For the compound `CC(C)C[C@@H]1c2c(O)c(C=O)c(O)c(C=O)c2O[C@]2(C)C=C[C@@H](C(C)C)C[C@H]12`, the Potency entry is “inactive”.

Regarding `C/C=C(/C)c1cc(O)c(C)c2c1Oc1cc(O)cc(C)c1C(=O)O2`, the Potency entry was “inactive”.

`CC(C)[C@]12CC[C@@]3(C)[C@H](C)CC[C@H](O)[C@@]3(CC1)c1cc3c(cc12)[nH]c1ccccc13`: the Potency result was “inactive”.

Consider `C/C=C(/C)c1c(Cl)c(OC)c(C)c2c1Oc1c(Cl)c(O)c(Cl)c(C)c1C(=O)O2`, for which the Potency entry is “inactive”.

Consider `C/C(=C\CC[C@@H](C)[C@H]1CC[C@]2(C)C3=CCC4C(C)(C)[C@@H](O)C[C@@H](O)[C@]4(C)C3[C@H](O)C[C@@]12C)CO` (stereo not given in full), for which the Potency entry was “inactive”.

As for `COC12OC1(C13OC1(OC)C(=O)c1cc4cc(C)oc(=O)c4c(O)c1C3O)C(O)c1c(cc3cc(C)oc(=O)c3c1O)C2=O` (stereo not given), the Potency entry is “inactive”.

For the compound `CO[C@H]1[C@@H](OC(=O)/C(C)=C\[C@@H]2O[C@@H]2[C@H]2O[C@H]2C)[C@H](O)[C@H](OCC23C[C@@H]4[C@H](C)CC[C@H]4C4(C=O)CC2C=C(C(C)C)C34C(=O)O)O[C@@H]1C` (stereo not given in full), the Potency entry is “inactive”.

The nature of a further assay: Redox Reaction Profiling qHTS: Assay Interference Panel against the NCATS CANVASS Library (AID 1347401). As to conditions: resazurin-DTT redox cycling, fluorescence, 15 min; series mostly up to 57.1 µM. The procedure, abridged:
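Quantitative HTS over an 11-point series was run in HEPES pH 7.3 with 50 mM NaCl, 200 uM DTT and 5 uM resazurin. Initial and 15-min resorufin fluorescence readings were taken.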
Regarding `CC(C)=CCC[C@]12c3cc4c(cc3CC[C@@]1(C)[C@H](C)CC[C@@H]2O)[nH]c1ccccc14`, the Potency entry is “inactive”.

As for `C/C=C/C1C=CC2CC(C)CC(C)C2C1C(=O)CC(=O)NC(CO)C/C=C/CCCCC` (stereo not given), the Potency result is “inactive”.

Turning to `C=C1CC[C@@H](Br)C(C)(C)[C@]12CC=C(C)C(=O)C2`, the Potency entry is “inactive”.

Turning to `C=CC(CCCCC)C1C(=O)NC(=O)C1C(=O)C1C(/C=C/C)C=CC2CC(C(=O)O)CC(C)C21` (stereo not given), the Potency result was “inactive”.

Consider `COc1cc(/C=C/C(=O)OC[C@@H](Cc2ccc(O)c(OC)c2)[C@@H](COC(=O)/C=C/c2ccc(O)c(OC)c2)Cc2ccc(O)c(OC)c2)ccc1O`, for which the Potency result was “inactive”.

`O=C1CC2OCC=C3CN4C5CC3C2[C@@H]2N1c1ccccc1[C@]52C[C@@H]4C1=C[C@H]2C3CC4N(CC[C@@]45c4ccccc4N(C1=O)[C@@H]25)C/C3=C/CO` (stereo not given in full): the Potency entry is “inactive”.

In the case of `CC[C@H](C)[C@H]1NC(=O)[C@@H](NC(=O)C(C)C)[C@@H](C)OC(=O)[C@H](COC(=O)CNC(C)=O)NC(=O)[C@@H]([C@@H](C)O)NC(=O)[C@H](Cc2ccccc2)N(C)C(=O)[C@H](c2ccc(OC)cc2)NC1=O` (Isobutyryl-T[d(aIle)][Phg(4-OMe)][NMeF][d(aThr)]S([Gly-Ac]); ester 1-C), the Potency entry is “inactive”.

For `C=C(C)CC[C@H](Cc1c(O)cc(O)c2c1O[C@H](c1ccc(O)cc1)CC2=O)C(=C)C`, the Potency result was “inactive”.

With `COc1c(O)cc2c(c1O)C(=O)c1c(coc1C)C2=O`, the Potency was 24.1 µM (active).

Regarding `C[C@]12CC[C@]3(C1)[C@H](CC2=O)C[C@@H](OC(=O)c1ccccc1)[C@H]1[C@](C)(C(=O)O)CCC[C@@]13C`, the Potency entry is “inactive”.

In the case of `Cc1occ2c1C(=O)c1c(cc(O)c(O)c1O)C2=O`, the Potency entry is “inactive”.

Regarding `COc1ccc2[nH]c3c(c2c1)CCN1C[C@H]2C[C@@H](OC(=O)c4cc(OC)c(OC)c(OC)c4)[C@H](OC)[C@@H](OC)[C@H]2C[C@H]31`, the Potency result is “inactive”.

Consider `C=C[C@](Cl)(CBr)CCC=C(C)C`, for which the Potency result was “inactive”.

For `CC(=O)O[C@H]1c2ccccc2-c2c3c(cc4c2[C@@H]1N(C(C)=O)CC4)OCO3`, the Potency entry was “inactive”.

With `C=CC(CCCCC)C1C(=O)NC(=O)C1C(=O)C1C2C(C)CC(C(=O)O)CC2CC1(O)C(=O)/C=C/C` (stereo not given), the Potency result was “inactive”.

As to `O[C@H]1c2ccccc2-c2c3c(cc4c2[C@@H]1NCC4)OCO3`, the Potency is 19.2 µM (active).

Regarding `C[C@]12CCC[C@](C)(C(=O)O)[C@@H]1CC[C@@]1(C)c3cocc3CC[C@H]21`, the Potency result is “inactive”.

With `COc1cc(C2OCC3C(c4ccc(O)c(OC)c4)OCC23)ccc1O` (stereo not given), the activation (redox signal) is -17.9% [at 11.4 µM].

In the case of `COc1cc(O)c(C(=O)[C@@H]2[C@H](CC=C(C)C)C(C)=CC[C@H]2c2ccccc2)c(O)c1`, the Potency entry was “inactive”.

As for `C[n+]1cc2cc(C(N)=O)[nH]c3c(=N)c(Cl)c(N)c1c23`, the Potency is 1.92 µM (active).

For the compound `COc1cc2c(c(O)c1O)C(=O)c1c(coc1C)C2=O`, the Potency is 0.764 µM (active).

In the case of `CCC(=O)N[C@@H](C[C@H](C)C(Cl)(Cl)Cl)C(=O)N1C(=O)C=C(OC)[C@@H]1CC(C)C`, the Potency result was “inactive”.

On to `O=c1cc(-c2ccc(O)c(O)c2)oc2cc(O[C@@H]3O[C@H](CO)[C@@H](O)[C@H](O)[C@H]3O)cc(O)c12`, for which the Potency result is “inactive”.

`C/C1=C/[C@@H](C)[C@H](O)[C@@H](O)/C=C/CC/C=C/C(=O)O[C@@H]1[C@H](C)C(=O)CCCC1CC(=O)NC(=O)C1`: the Potency entry is “inactive”.

As for `CN1CC[C@]2(c3cccc4c3N[C@H]3N(C)CC[C@@]43[C@]34CCN(C)[C@H]3Nc3ccccc34)c3ccccc3N[C@H]12`, the Potency result is “inactive”.

Regarding `CC[C@H]1[C@H](C)[C@H](c2cc(OC)c(OC)cc2OC)[C@@H](C)[C@H](c2cc(OC)c(OC)cc2OC)[C@@]12C=C(OC)C(=O)C=C2OC`, the Potency result was “inactive”.

Consider `COc1cc2c(cc1OC)[C@@H](c1ccc3c(c1)OCO3)C(C)C(C)C2=O` (stereo not given in full), for which the Potency result is “inactive”.

For `C/C=C(/C)c1c(Cl)c(O)c(C)c2c1Oc1c(Cl)c(O)c(Cl)c(C)c1C(=O)O2`, the Potency entry was “inactive”.

Turning to `C/C=C(/C)c1cc(O)c(C)c2c1Oc1cc(O)cc(C)c1C(=O)O2`, the Potency result is “inactive”.

Take `CC(C)[C@]12CC[C@@]3(C)[C@H](C)CC[C@H](O)[C@@]3(CC1)c1cc3c(cc12)[nH]c1ccccc13`: the Potency result is “inactive”.

As to `C[C@H]1C=C[C@H]2CCCC[C@@H]2[C@H]1C(=O)[C@H]1CC2=C(C(=O)O)CCN2C1=O`, the Potency result was “inactive”.

For `C/C=C(/C)c1c(Cl)c(OC)c(C)c2c1Oc1c(Cl)c(O)c(Cl)c(C)c1C(=O)O2`, the Potency result is “inactive”.

For `C/C(=C\CC[C@@H](C)[C@H]1CC[C@]2(C)C3=CCC4C(C)(C)[C@@H](O)C[C@@H](O)[C@]4(C)C3[C@H](O)C[C@@]12C)CO` (stereo not given in full), the Potency result is “inactive”.

On to `CO[C@H]1[C@@H](OC(=O)/C(C)=C\[C@@H]2O[C@@H]2[C@H]2O[C@H]2C)[C@H](O)[C@H](OCC23C[C@@H]4[C@H](C)CC[C@H]4C4(C=O)CC2C=C(C(C)C)C34C(=O)O)O[C@@H]1C` (stereo not given in full), for which the Potency entry was “inactive”.
